Assay results published in PubChem BioAssay AID1159580 (chemical genetic matrix, 2015).
Hit rate of the full screen: of about 5,500 compounds, about 2,000 (36%) were called active. Another 18% or so got no clear call; they are omitted. No stated cut-off is given here; in the data, active means normalized growth mostly below about 0.91 (no sharp cut-off); inconclusive means no clear call, values can overlap the other calls; inactive means mostly above about 0.92. This is one part of the list.

Assay: chemical genetic growth profiling, strain panel (AID 1159580);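 further: tested at 20 µM; growth read once vehicle control cultures reached saturation at 30 °C; 1 = growth at the plate median or of vehicle wells; lower values mean less growth of the strain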
Details: growth OD
[1] = S. cerevisiae deletion strains, locus YBR021W, strain FUR4, active compounds read low
[2] = S. cerevisiae deletion strains, locus YBR229C, strain ROT2, active compounds read low
[3] = S. cerevisiae deletion strains, locus YCL029C, strain bik1, active compounds read low
[4] = S. cerevisiae deletion strains, locus YDL035C, strain GPR1, active compounds read low
[5] = S. cerevisiae deletion strains, locus YDL074C, strain BRE1, active compounds read low
[6] = S. cerevisiae deletion strains, locus YDL101C, strain DUN1, active compounds read low
[7] = S. cerevisiae deletion strains, locus YDL134C, strain PPH21, active compounds read low
[8] = S. cerevisiae deletion strains, locus YDL185W, strain tfp1, active compounds read low
[9] = S. cerevisiae deletion strains, locus YDL192W, strain arf1, active compounds read low
[10] = S. cerevisiae deletion strains, locus YDR101C, strain arx1, active compounds read low
[11] = S. cerevisiae deletion strains, locus YDR162C, strain NBP2, active compounds read low
[12] = S. cerevisiae deletion strains, locus YDR318W, strain mcm21, active compounds read low
[13] = S. cerevisiae deletion strains, locus YDR388W, active compounds read low
[14] = S. cerevisiae deletion strains, locus YDR502C, strain sam2, active compounds read low
[15] = S. cerevisiae deletion strains, locus YER110C, active compounds read low
[16] = S. cerevisiae deletion strains, locus YER155C, strain BEM2, active compounds read low
[17] = S. cerevisiae deletion strains, locus YER167W, strain BCK2, active compounds read low
[18] = S. cerevisiae deletion strains, locus YGL078C, strain dbp3, active compounds read low
[19] = S. cerevisiae deletion strains, locus YGL086W, strain mad1, active compounds read low
[20] = S. cerevisiae deletion strains, locus YGL248W, strain PDE1, active compounds read low
[21] = S. cerevisiae deletion strains, locus YGR135W, strain pre9, active compounds read low
[22] = S. cerevisiae deletion strains, locus YGR252W, strain gcn5, active compounds read low
[23] = S. cerevisiae deletion strains, locus YHR030C, strain SLT2, active compounds read low
[24] = S. cerevisiae deletion strains, locus YHR079C, strain IRE1 (second series), active compounds read low
[25] = S. cerevisiae deletion strains, locus YHR094C, strain hxt1, active compounds read low
[26] = S. cerevisiae deletion strains, locus YHR129C, strain ARP1, active compounds read low
[27] = S. cerevisiae deletion strains, locus YHR200W, strain rpn10, active compounds read low
[28] = S. cerevisiae deletion strains, locus YIL066C, strain RNR3, active compounds read low
[29] = S. cerevisiae deletion strains, locus YIL073C, strain SPO22, active compounds read low
[30] = S. cerevisiae deletion strains, locus YIL125W, strain kgd1, active compounds read low
[31] = S. cerevisiae deletion strains, locus YIR030C, strain dcg1, active compounds read low
[32] = S. cerevisiae deletion strains, locus YJL095W, strain BCK1, active compounds read low
[33] = S. cerevisiae deletion strains, locus YJL134W, strain LCB3, active compounds read low
[34] = S. cerevisiae deletion strains, locus YJL168C, strain set2, active compounds read low
[35] = S. cerevisiae deletion strains, locus YJL187C, strain SWE1 (second series), active compounds read low
[36] = S. cerevisiae deletion strains, locus YKL009W, strain mrt4, active compounds read low
[37] = S. cerevisiae deletion strains, locus YKL068W, active compounds read low
[38] = S. cerevisiae deletion strains, locus YKL085W, strain MDH1 (second series), active compounds read low
[39] = S. cerevisiae deletion strains, locus YKL085W, strain MDH1, active compounds read low
[40] = S. cerevisiae deletion strains, locus YKR001C, strain vps1, active compounds read low
[41] = S. cerevisiae deletion strains, locus YLR039C, strain RIC1, active compounds read low
[42] = S. cerevisiae deletion strains, locus YLR058C, strain SHM2, active compounds read low
[43] = S. cerevisiae deletion strains, locus YLR102C, strain apc9, active compounds read low
[44] = S. cerevisiae deletion strains, locus YLR268W, strain sec22, active compounds read low
[45] = S. cerevisiae deletion strains, locus YLR371W, strain rom2, active compounds read low
[46] = S. cerevisiae deletion strains, locus YLR418C, strain cdc73, active compounds read low
[47] = S. cerevisiae deletion strains, locus YML016C, strain PPZ1, active compounds read low
[48] = S. cerevisiae deletion strains, locus YML032C, strain rad52, active compounds read low
[49] = S. cerevisiae deletion strains, locus YML124C, strain tub3, active compounds read low
[50] = S. cerevisiae deletion strains, locus YMR078C, strain ctf18, active compounds read low
[51] = S. cerevisiae deletion strains, locus YMR223W, strain ubp8, active compounds read low
[52] = S. cerevisiae deletion strains, locus YMR307W, strain GAS1, active compounds read low
[53] = S. cerevisiae deletion strains, locus YNL067W, strain RPL9B, active compounds read low
[54] = S. cerevisiae deletion strains, locus YNL128W, strain TEP1, active compounds read low
[55] = S. cerevisiae deletion strains, locus YNL233W, strain BNI4, active compounds read low
[56] = S. cerevisiae deletion strains, locus YNL250W, strain rad50, active compounds read low
[57] = S. cerevisiae deletion strains, locus YNL271C, strain bni1, active compounds read low
[58] = S. cerevisiae deletion strains, locus YNL298W, strain CLA4, active compounds read low
[59] = S. cerevisiae deletion strains, locus YNL307C, strain MCK1, active compounds read low
[60] = S. cerevisiae deletion strains, locus YNR052C, strain pop2, active compounds read low
[61] = S. cerevisiae deletion strains, locus YOL012C, strain htz1
[62] = S. cerevisiae deletion strains, locus YOL147C, strain pex11, active compounds read low
[63] = S. cerevisiae deletion strains, locus YOR061W, strain CKA2, active compounds read low
[64] = S. cerevisiae deletion strains, locus YOR069W, strain VPS5, active compounds read low
[65] = S. cerevisiae deletion strains, locus YOR136W, strain idh2, active compounds read low
[66] = S. cerevisiae deletion strains, locus YOR144C, strain elg1, active compounds read low
[67] = S. cerevisiae deletion strains, locus YOR184W, strain ser1, active compounds read low
[68] = S. cerevisiae deletion strains, locus YOR316C, strain cot1, active compounds read low
[69] = S. cerevisiae deletion strains, locus YPL055C, strain LGE1, active compounds read low
[70] = S. cerevisiae deletion strains, locus YPL241C, strain CIN2, active compounds read low
[71] = S. cerevisiae deletion strains, locus YPR119W, strain clb2, active compounds read low
[72] = S. cerevisiae deletion strains, locus YPR141C, strain kar3, active compounds read low
[73] = S. cerevisiae deletion strains, locus YPR163C, strain tif3, active compounds read low
[74] = S. cerevisiae deletion strains, locus YPR167C, strain met16, active compounds read low
[75] = S. cerevisiae deletion strains, strain wtn01, active compounds read low

Measured: normalized growth

CC1(C)C(O)CC(O)C2(C)C1CC(O)C1(C)C2CCC2(C)C(c3ccoc3)CC3OC321 (configuration not stated)
inactive: [1] 0.936 | [2] 1.01 | [3] 1 | [4] 0.969 | [5] 0.973 | [6] 1 | [7] 0.992 | [8] 1.02 | [9] 1 | [10] 0.987 | [11] 0.998 | [12] 1 | [13] 1.01 | [14] 0.998 | S. cerevisiae deletion strains, locus YEL061C, strain CIN8, active compounds read low 0.997 | [15] 1.02 | [16] 0.996 | [17] 1 | [18] 1.01 | [19] 0.99 | [20] 1 | S. cerevisiae deletion strains, locus YGR078C, strain PAC10, active compounds read low 0.991 | [21] 0.997 | [22] 0.981 | [23] 1.01 | [24] 1.02 | [25] 1.01 | [26] 0.998 | [27] 1 | [28] 0.99 | [29] 1.04 | [30] 1.01 | [31] 1.02 | [32] 0.978 | [33] 0.998 | [34] 1.01 | [35] 0.996 | [36] 0.982 | [37] 1.01 | [38] 0.996 | [39] 0.996 | [40] 0.99 | [41] 1.03 | [42] 0.998 | [43] 1 | S. cerevisiae deletion strains, locus YLR262C, strain YPT6, active compounds read low 1.01 | [44] 0.993 | [45] 0.994 | [46] 0.983 | [47] 1 | [48] 1.01 | [49] 1.01 | [50] 1.02 | [51] 0.989 | S. cerevisiae deletion strains, locus YMR263W, strain SAP30, active compounds read low 1.01 | [52] 0.991 | [53] 1 | [54] 0.998 | [55] 0.978 | [56] 1.01 | [57] 1.01 | [58] 1.01 | [59] 1.03 | S. cerevisiae deletion strains, locus YNL322C, strain KRE1, active compounds read low 0.996 | [60] 1 | [61] 1.12 | [62] 1 | [63] 1 | [64] 1 | [65] 0.998 | [66] 1.02 | [67] 0.976 | [68] 1.01 | [69] 0.988 | [70] 0.997 | [71] 1.01 | [72] 1.02 | [73] 1.01 | [74] 1.01 | [75] 0.986 | S. cerevisiae strains, strain wild type, active compounds read low 0.972

CC1(C)C(=O)C=CC2(C)C3CCC4(C)C(c5ccoc5)CC5OC54C3C(O)CC12 (configuration not stated)
inactive: S. cerevisiae deletion strains, locus YAL013W, strain DEP1, active compounds read low 0.975 | [1] 0.985 | [2] 0.995 | [3] 1.01 | [4] 0.942 | [5] 0.862 | [6] 0.958 | [7] 0.945 | [8] 1.02 | [9] 0.986 | [10] 0.98 | [11] 0.882 | [12] 0.992 | [13] 1.02 | [14] 1.01 | [15] 1.03 | [16] 0.988 | [17] 0.961 | [18] 1.02 | [19] 0.975 | [20] 0.958 | [21] 0.984 | S. cerevisiae deletion strains, locus YGR229C, strain SMI1, active compounds read low 0.868 | [22] 0.981 | [23] 1 | [24] 1.02 | [25] 1.02 | [26] 0.977 | [27] 0.993 | [28] 0.926 | [29] 0.999 | [30] 0.999 | [31] 1.01 | [32] 0.884 | [33] 0.992 | [34] 1.01 | [35] 0.955 | S. cerevisiae deletion strains, locus YJR075W, strain HOC1, active compounds read low 0.981 | [36] 1.01 | [37] 1.01 | [38] 1 | [39] 1 | [40] 0.984 | [41] 0.785 | [42] 0.975 | [43] 1.01 | [44] 0.987 | S. cerevisiae deletion strains, locus YLR330W, strain CHS5, active compounds read low 0.965 | [45] 1 | [46] 0.951 | [47] 0.993 | [48] 1 | [49] 1.01 | [50] 1 | [51] 0.993 | [52] 0.842 | [53] 0.978 | [54] 0.972 | S. cerevisiae deletion strains, locus YNL153C, strain GIM3, active compounds read low 0.983 | [55] 0.938 | [56] 1.02 | [57] 1.01 | [58] 1.03 | [59] 1 | [60] 0.995 | S. cerevisiae deletion strains, locus YOL006C, strain TOP1, active compounds read low 0.956 | [61] 1.23 | [62] 1 | [63] 0.979 | [64] 0.989 | [65] 1.02 | [66] 1.01 | [67] 0.886 | [68] 1.02 | [69] 0.928 | [70] 0.995 | [71] 1.02 | [72] 1.01 | [73] 1.02 | [74] 1 | [75] 0.993
